# Assay outcomes: PubChem BioAssay, several laboratories
# LEDGF integ inh = blocks HIV-1 LEDGF/p75-dependent DNA integration; inhibition, % at 3.7 µM; AID 743269; TR-FRET IN-LEDGF/p75 DNA integration, Eu/Cy5; 370,000 tested, 0.64% active;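 active means inhibition above the screen-wide mean plus 3 SD, cut at about 13% in these data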;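 further: signal is the Cy5 over europium emission ratio at 671 and 618 nm; 0% = plate median of compound wells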
# rCAG RNA binder = molecules binding r(CAG) RNA repeats. r(CAG) RNA repeat, TO-PRO-1 dye displacement fluorescence. inhibition, % at 3 µM. 370,000 tested, 1.3% active. AID 651821;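 active means inhibition above the plate cutoff, the mean of all test compounds on that plate plus 3 SD, cut at about 35% in these data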;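 further: 0% = DMSO alone and 100% = 100 µM mitoxantrone as full dye displacement; higher means more dye released from RNA so lower well fluorescence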
# PG9 Ab binder = small molecules binding HIV-1 gp120 antibody PG9. TR-FRET gp120-PG9 antibody binding. 360,000 tested, 0.43% active. inhibition, % at 6.7 µM; in the data active means inhibition above about 8.5%
# UHRF1 binding = human UHRF1 methylated DNA binding inhibitors; Q96T88; 370,000 tested, 0.75% active; UHRF1 binding to methylated oligo, TR-FRET; inhibition, % at 4.4 µM;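 further: UHRF1 SRA domain binding a hemimethylated CpG hairpin DNA probe; 0% = median of test compound wells and 100% = reference inhibitor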
# Target sequence (Q96T88 whole entry, looked up, the tested form may be a part): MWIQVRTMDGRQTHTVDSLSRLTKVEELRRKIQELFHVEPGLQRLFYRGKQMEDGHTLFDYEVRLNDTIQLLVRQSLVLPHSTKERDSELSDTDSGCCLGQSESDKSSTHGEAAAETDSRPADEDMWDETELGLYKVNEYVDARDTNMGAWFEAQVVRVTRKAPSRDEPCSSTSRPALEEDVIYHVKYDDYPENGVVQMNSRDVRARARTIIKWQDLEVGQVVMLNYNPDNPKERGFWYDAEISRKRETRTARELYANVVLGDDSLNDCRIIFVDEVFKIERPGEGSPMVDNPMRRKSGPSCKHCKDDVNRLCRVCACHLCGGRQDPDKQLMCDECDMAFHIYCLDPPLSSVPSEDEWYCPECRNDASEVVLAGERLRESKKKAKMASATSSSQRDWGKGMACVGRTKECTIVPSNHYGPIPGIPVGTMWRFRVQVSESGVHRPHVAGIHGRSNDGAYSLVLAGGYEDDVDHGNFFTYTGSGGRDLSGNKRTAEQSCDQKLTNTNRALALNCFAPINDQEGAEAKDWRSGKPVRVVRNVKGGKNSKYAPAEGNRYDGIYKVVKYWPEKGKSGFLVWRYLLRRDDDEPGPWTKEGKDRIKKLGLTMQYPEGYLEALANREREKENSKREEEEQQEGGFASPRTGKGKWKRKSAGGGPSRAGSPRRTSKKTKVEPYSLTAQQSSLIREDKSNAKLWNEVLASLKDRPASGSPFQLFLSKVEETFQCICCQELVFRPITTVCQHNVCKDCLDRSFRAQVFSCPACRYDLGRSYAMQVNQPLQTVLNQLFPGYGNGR
# MBD2 DNA inh = inhibitors of human MBD2 binding to methylated oligonucleotide; TR-FRET; inhibition, % at 4.4 µM; 370,000 tested, 0.31% active; in the data active means inhibition above about 13%
# DNMT1 block = inhibitors of human DNMT1; P26358; DNMT1 molecular beacon, Hinp1I cleavage, fluorescence; inhibition (reported as % activation of signal), % at 10 µM; 360,000 tested, 0.83% active; AID 588458; in the data active means inhibition above about 50%
# UHRF1 ctr MBD2 = counter-screen for MBD2 inhibitors: human UHRF1 methylated DNA binding inhibitors. AID 720530. 1,000 tested, 25% active. inhibition, % at 4.4 µM. UHRF1 binding to methylated oligonucleotide, TR-FRET. shares compounds with MBD2 DNA inh;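 further: UHRF1 SRA domain binding a labeled hemimethylated CpG hairpin DNA; 0% = vehicle only and 100% = reference inhibitor with vehicle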
# MBD2 DBD conf = confirmation of human MBD2-DBD methylated oligonucleotide binding inhibitors | shares compounds with MBD2 DNA inh | TR-FRET MBD2-DBD binding to methylated oligonucleotide | inhibition, % at 4.4 µM | 1,000 tested, 26% active | AID 720531; in the data active means inhibition above about 14%
# IN multimer act = activates HIV-1 integrase multimerization in LEDGF counter-screen. shares compounds with LEDGF integ inh. TR-FRET HIV-1 integrase multimerization, biochemical. activation, % at 7.7 µM. 2,000 tested, 17% active. AID 1053131; in the data active means activation above about 8.9%
# TRFRET interf = counter-screen for LEDGF/p75 integration inhibitors: TR-FRET optical interference; shares compounds with LEDGF integ inh; TR-FRET optical interference counterscreen, HIV-1 IN multimerization; inhibition, % at 7.7 µM; 2,000 tested, under 10 active; AID 1053135;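 active means inhibition above the mean over all tested compounds plus 3 SD, which no compound reached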;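 further: 0% = integrase with antibodies and DMSO and 100% = antibodies without integrase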
# LEDGF integ conf = confirmation of HIV-1 LEDGF/p75-dependent integration inhibitors | AID 1053136 | TR-FRET LEDGF/p75-dependent HIV-1 integration, biochemical | 2,000 tested, 36% active | inhibition, % at 3.7 µM | shares compounds with LEDGF integ inh; in the data active means inhibition above about 14%
# Numbers without * were called inactive; · = no result given. Rows were chosen to be rich in hits. Some 3.5% of all compounds tested hit in one or more screens of this group. Unless noted, no stated cut-off is given here; in the data, active means inhibition above about 21%; inactive means the rest.
SMILES,LEDGF integ inh,rCAG RNA binder,PG9 Ab binder,UHRF1 binding,MBD2 DNA inh,DNMT1 block,IN multimer act,TRFRET interf,LEDGF integ conf,others
Cc1cc(N2CCNC[C@H]2C)ccc1N1CC[C@H](O)C1,7,4,1,-4,-4,·,·,·,·,
O=c1[nH]c(=O)n(Cc2ccco2)c(O)c1C=NCc1cccs1,0,4,0,3,3,15,·,·,·,
O=C(c1cc(-c2ccc(Cl)cc2)n(-c2ccc(Cl)cc2Cl)n1)N1CCOCC1,26*,-1,0,3,3,-4,0,-2,-8,
C[C@]12CC[C@H](N)CC1=CCC1C2CC[C@@]2(C)C1CC[C@@H]2O (stereo partly specified),0,2,-4,-5,3,-39,·,·,·,
CC(C)(C)N1C(=O)NC(=O)/C(=C\c2ccc3c(c2)CCN3CCCCl)C1=O,1,16,-6,-2,-8,-9,·,·,·,
CC(N)Cc1c[nH]c2ccc(OCc3cccs3)cc12 (stereo unspecified),3,10,-1,-2,1,1,·,·,·,
O=C(O)CC1OCC=C2CN3CCC45c6ccccc6NC4C1C2CC35 (stereo unspecified),0,1,0,-1,-2,1,·,·,·,
COc1ccc(CC2=NCCc3cc(OC)c(OC)cc32)cc1OC,27*,8,1,21*,6,-11,1,-6,2,
CCCC/C(C)=C/[C@@H](NP(=O)(c1ccccc1)c1ccccc1)c1ccccc1,-2,-5,2,-3,0,2,·,·,·,
COc1ccc2c(c1)NP(=S)(c1ccccc1)N2C (stereo unspecified),18*,10,-11,15,-8,-23,5,-18,1,
Nc1c(C(=O)NCC2CCCO2)c2nc3ccccc3nc2n1Cc1ccco1 (stereo unspecified),0,13,3,-1,17*,-19,·,·,·,UHRF1 ctr MBD2=3;MBD2 DBD conf=-2
COc1ccc(P2(=O)Nc3ccccc3N2)cc1,2,7,-3,-1,2,21,·,·,·,
CCc1ccccc1NC(=O)CNCc1ccccc1,0,-2,-2,-2,-1,-1,·,·,·,
CCOC(=O)[C@]12Cc3cc(OC)ccc3[C@H]1N(CC(=O)OC)C(=O)c1cc(OC)ccc12,3,0,-1,-2,-6,·,·,·,·,
CCN(CC)c1ccc(CN(C)CCc2ccc(OC)c(OC)c2)cc1,2,-3,-2,-4,-2,-2,·,·,·,
COc1ccc(CCC(=O)N2C[C@H]3C[C@@H](C2)c2cccc(=O)n2C3)cc1,0,1,1,-1,-1,-2,·,·,·,
N#Cc1c(/N=C/c2c(O)n(Cc3ccco3)c(=O)[nH]c2=O)sc2c1CCCC2,34*,26,-2,46*,5,67*,2,-11,10,
CNc1ccc2nc3ccccc3[n+](C)c2c1,9,-3,-53,-15,15*,38,·,·,·,UHRF1 ctr MBD2=19;MBD2 DBD conf=20*
COc1cc2c(cc1OC)-c1c(OC)c(OC)cc3c1[C@H](C2)N(C)CC3,26*,-3,-9,41*,20*,16,2,-8,25*,UHRF1 ctr MBD2=18;MBD2 DBD conf=10
Cc1cccc(N2C(=O)/C(=C/c3ccc(CN(CCC#N)S(C)(=O)=O)o3)C(=O)NC2=S)c1,25*,66*,-1,7,-1,58*,1,-4,36*,
CCN(CC)c1ccc(N=Cc2c(O)n(-c3cc(OC)ccc3OC)c(=O)[nH]c2=O)cc1,16*,17,-3,-3,0,-6,3,-12,3,
CCOC(=O)CC[C@@H]1CC[C@]2(CCCN(Cc3cccnc3)C2)O1,0,1,·,-3,-1,·,·,·,·,
CCCNC1=C(C)C(=O)C2=C(C1=O)C(COC(N)=O)[C@]1(OC)C3NC3CN21 (stereo partly specified),53*,25,-16,60*,18*,-9,19*,-67,63*,UHRF1 ctr MBD2=2;MBD2 DBD conf=0
CCN(CC)c1ccc(N=Cc2c(O)n(Cc3ccco3)c(=O)[nH]c2=O)cc1,57*,10,-2,6,2,3,3,-17,2,
O=C1CC=C2C3CC4N(CCC45c4ccccc4N1C25)CC3=CCO (stereo unspecified),0,3,0,-3,4,3,·,·,·,
SMILES,LEDGF integ inh,rCAG RNA binder,PG9 Ab binder,UHRF1 binding,MBD2 DNA inh,DNMT1 block,IN multimer act,TRFRET interf,LEDGF integ conf,others
COC(=O)C1=C[C@H]([C@@H](C)[C@H](OC)c2ccccc2Br)[C@@H]2[C@H]1c1ccccc1N2C,0,6,·,-2,-3,·,·,·,·,
COc1ccc(-c2n(-c3ccccn3)c3ccccc3[n+]2-c2ccccn2)cc1,1,0,2,31*,46*,1,·,·,·,UHRF1 ctr MBD2=74*;MBD2 DBD conf=88*
C=CCn1c(O)c(C(CC)=Nc2cccc(C(F)(F)F)c2)c(=O)[nH]c1=O,-1,0,-1,-3,-5,0,·,·,·,
CCOP(=O)(OCC)C(NC(=O)c1cccc2ccccc12)C(Cl)(Cl)Cl (stereo unspecified),2,-1,-2,2,3,3,·,·,·,
NC(=O)c1ccc(N=Cc2c(O)n(Cc3ccco3)c(=O)[nH]c2=O)cc1,57*,22,0,60*,23*,62*,12*,-60,50*,UHRF1 ctr MBD2=18;MBD2 DBD conf=22*
C=C1C(=O)O[C@@H]2C[C@@H](C)[C@@H]3C=CC(=O)[C@@]3(C)[C@@H](OC(=O)CC(=O)O[C@H]3[C@@H]4C(=C)C(=O)O[C@@H]4C[C@@H](C)[C@@H]4C=CC(=O)[C@]43C)[C@H]12,25*,11,-1,4,1,25,4,-20,59*,
COc1cc(C2c3cc(O)c(OC)cc3CC3C(=O)OCC32)ccc1O (stereo unspecified),14*,6,-1,0,1,-6,-1,6,-5,
O=C1C(=O)c2cccc3cccc1c23,4,1,0,-18,-6,-14,·,·,·,
Cc1ccc(N2C(=O)NC(=O)/C(=C\c3cc(C)n(-c4cc(C(=O)O)cc(C(=O)O)c4)c3C)C2=O)cc1,36*,11,0,26*,-1,41,2,-8,11,
